Laboratory results as given in PubChem BioAssay (EPA / NIEHS).
More than one record can exist for a structure, and the calls need not agree. Active and inactive are the calls of the source. The calls were made as follows: active = hit-call score of the fitted dose curve at least 0.9, where 1 is the maximum; inactive = score below 0.9.

Each compound was assayed on Epidermal growth factor receptor (EGFR), EGFR (gene 1956) (assay: BSK_hDFCGF_EGFR: BioMAP Diversity Plus: hDFCGF Assay for Epidermal growth factor receptor (EGFR) Biomarker Activity (AID 2283057)). Conditions: primary human foreskin fibroblasts; actives raise or lower the signal.
Method: BSK_hDFCGF is a cell-based, multiplexed-readout assay that uses foreskin fibroblast, a human skin primary cell, with measurements taken at 24 hours after chemical dosing in a 96-well plate.BSK_hDFCGF_EGFR is an assay component measured in the BSK_hDFCGF assay. It measures EGFR antibody related to regulation of gene expression using ELISA technology.Data from the assay component BSK_hDFCGF_EGFR was analyzed into 1 assay endpoint. This assay endpoint, BSK_hDFCGF_EGFR, was analyzed with bidirectional fitting relative to DMSO as the negative control and baseline of activity. Using a type of binding reporter, gain or loss-of-signal activity can be used to understand changes in the signaling as they relate to the gene EGFR. Furthermore, this assay endpoint can be referred to as a primary readout, because this assay has produced multiple assay endpoints where this one serves a signaling function. To generalize the intended target to other relatable targets, this assay endpoint is annotated to the kinase intended target family, where the subfamily is receptor tyrosine kinase.
The levels of cell surface (or secreted, indicated by the prefix "s") biomarker endpoints were measured by ELISA. Overt cytotoxicity to cells in confluent adherent cultures (all systems other than the BT system) was assessed by measuring total protein levels using sulforhodamine B (SRB) staining in parallel cultures at the time of biomarker measurements, indicated as SRB endpoints. For proliferation assays for adherent cell types, individual cell types are cultured at sub-confluence and relative cell numbers quantified by SRB staining at time points optimized for each system (48 h: 3C and CASM3C systems; 72 h: BT and HDF3CGF systems; 96 h: SAg system). SRB was performed by staining cells with 0.1% SRB after fixation with 10% TCA and reading wells at 560 nm.Viability and proliferation of PBMC (T cells) was quantified by Alamar Blue reduction for the SAg and BT systems. For PBMC viability (referred to as PBMC Cytotoxicity within the assay endpoint names), cells were plated (75,000/well in a 96-well plate) and then chemical samples added for 1 h before addition of activators, SEB and TSST-1 (20 ng/mL final concentration each). Cells were incubated for 90 h. Then, Alamar Blue (20 uL/well) (Invitrogen, Cat DAL1100) was added for 6 h, and the plates were read with a fluorescence microplate reader at 546/580 nm (excitation/emission). For PBMC proliferation, cells were plated and activated as above but incubated for only 16 h prior to addition of Alamar Blue. Plates were read after 6 h.

Row | Compound | AC50 | outcome
1 | Cc1[nH]nc2c1N=C(c1ccccc1Cl)c1cc([N+](=O)[O-])ccc1N2 | 20 µM (active) | 
2 | CC(=O)Nc1ccc(O)cc1 |  | inactive
3 | O=P(O)(O)CCC(F)(F)C(F)(F)C(F)(F)C(F)(F)C(F)(F)C(F)(F)C(F)(F)C(F)(F)F | 29 µM (active) | inactive
4 | O=P(O)(O)CCC(F)(F)C(F)(F)C(F)(F)C(F)(F)C(F)(F)C(F)(F)F |  | inactive
5 | Oc1c(Cl)cc(Cl)cc1Sc1cc(Cl)cc(Cl)c1O | 0.236 µM (active) | inactive
6 | CCCCC=O |  | inactive
7 | O=C(O)CCC(F)(F)C(F)(F)C(F)(F)C(F)(F)C(F)(F)C(F)(F)F |  | inactive
8 | Cc1ccc(C(=O)c2ccccc2)cc1 |  | inactive
9 | CCCCCCCCCCCCOS(=O)(=O)O | 20 µM (active) | 
10 | O=C1OC2(c3ccccc31)c1cc(I)c(O)c(I)c1Oc1c2cc(I)c(O)c1I | 1.88 µM (active) | 
11 | CCCCCCCCCCCC |  | inactive
12 | OCCN1CN(CCO)CN(CCO)C1 |  | inactive
13 | OCC(CO)(CBr)CBr |  | inactive
14 | O=C(O)C(F)(F)OC(F)(F)C(F)(F)OC(F)(F)C(F)(F)OC(F)(F)C(F)(F)C(F)(F)C(F)(F)F |  | inactive
15 | C=CC(=C)CC/C=C(\C)CCC=C(C)C |  | inactive
16 | Oc1cc2ccccc2cc1O |  | inactive
17 | CCCCC(CC)C(=O)O (stereo not given) |  | inactive
18 | COc1cc(OC)nc(NC(=O)NS(=O)(=O)Nc2ccccc2C(=O)N(C)C)n1 |  | inactive
19 | CN(C)CCOC(c1ccccc1)c1ccccc1 |  | inactive

Row | Compound | AC50 | outcome
20 | CCCCc1oc2ccccc2c1C(=O)c1cc(I)c(OCCN(CC)CC)c(I)c1 |  | inactive
21 | CN(Cc1cnc2nc(N)nc(N)c2n1)c1ccc(C(=O)N[C@@H](CCC(=O)O)C(=O)O)cc1 |  | inactive
22 | Cc1cccc2c1ccc1ccccc12 |  | inactive
23 | C=CC(C)(CCC=C(C)C)OC(C)=O (stereo not given) |  | inactive
24 | O=C(CC(=O)C(F)(F)C(F)(F)C(F)(F)F)c1cccs1 |  | inactive
25 | COC1=CC(=O)C[C@@H](C)[C@]12Oc1c(Cl)c(OC)cc(OC)c1C2=O |  | inactive
26 | OCC(F)(F)C(F)(F)C(F)(F)C(F)(F)C(F)(F)C(F)(F)C(F)(F)C(F)(F)C(F)(F)C(F)(F)C(F)(F)F |  | inactive
27 | C=COC(=O)C(C)(C)CCCCCC |  | inactive
28 | Oc1ccc(Cc2ccccc2O)cc1 |  | inactive
29 | CC[N+](CC)(CC)Cc1ccccc1 |  | inactive
30 | CN(CCO)S(=O)(=O)C(F)(F)C(F)(F)C(F)(F)C(F)(F)C(F)(F)C(F)(F)C(F)(F)C(F)(F)F |  | inactive
31 | CC(C)(C)c1ccc(O)c(O)c1 |  | inactive
32 | C=CC(=O)OCCC(F)(F)C(F)(F)C(F)(F)C(F)(F)C(F)(F)C(F)(F)C(F)(F)C(F)(F)F |  | inactive
33 | C[C@]12CC[C@@H]3c4ccc(O)cc4CC[C@H]3[C@@H]1C[C@@H](O)[C@@H]2O |  | inactive
34 | CCCCCc1ccc(O)cc1 | 29.9 µM (active) | 
35 | O=C(O)CCC(F)(F)C(F)(F)C(F)(F)C(F)(F)C(F)(F)F |  | inactive
36 | COCN(COC)c1nc(N(COC)COC)nc(N(COC)COC)n1 |  | inactive
37 | O=S(=O)(O)C(F)(F)C(F)(F)C(F)(F)C(F)(F)C(F)(F)C(F)(F)C(F)(F)C(F)(F)C(F)(F)C(F)(F)F |  | inactive
38 | Cc1ccc(N=Nc2c(O)ccc3ccccc23)c(C)c1 |  | inactive
